The results in this text go back to PubChem BioAssay (EPA / NIEHS).

The target in assay [1] is Bile acid receptor (Homo sapiens) (UniProt Q96RI1). The assay can be described thus: ATG_FXR_TRANS: Attagene TRANS-FACTORIAL HepG2 Assay for Farnesoid X Receptor (FXR) (AID 2282979; active = hit-call score of the fitted dose curve at least 0.9, where 1 is the maximum;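 note: hits raise reporter mRNA above DMSO so AC50 marks FXR activation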). To be noted: HepG2 Attagene TRANS FXR-GAL4 reporter transcription. A digest of the protocol: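 HepG2 cells transiently transfected with reporter constructs in which a chimeric FXR-GAL4 protein drives a GAL4-UAS reporter; 24 h compound exposure. Reporter mRNA measured by RT-PCR, FAM labelling, HpaI digestion and capillary electrophoresis; gain-of-signal versus DMSO.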
Bile acid receptor (Homo sapiens), sequence (Q96RI1 whole entry, looked up, the tested form may be a part): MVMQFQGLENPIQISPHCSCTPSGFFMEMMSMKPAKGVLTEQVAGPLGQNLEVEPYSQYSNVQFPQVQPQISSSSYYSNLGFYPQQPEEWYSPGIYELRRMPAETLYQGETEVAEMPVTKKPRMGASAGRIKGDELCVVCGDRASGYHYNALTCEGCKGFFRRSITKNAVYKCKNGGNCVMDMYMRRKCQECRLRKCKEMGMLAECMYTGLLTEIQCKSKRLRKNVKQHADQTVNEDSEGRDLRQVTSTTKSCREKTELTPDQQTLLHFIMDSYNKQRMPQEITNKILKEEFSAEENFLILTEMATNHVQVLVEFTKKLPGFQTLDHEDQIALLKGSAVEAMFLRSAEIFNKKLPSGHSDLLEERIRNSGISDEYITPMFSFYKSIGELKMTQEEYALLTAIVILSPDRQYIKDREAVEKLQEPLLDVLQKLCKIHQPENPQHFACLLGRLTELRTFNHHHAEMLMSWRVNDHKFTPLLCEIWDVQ

Assay [2] concerns the target Oxysterols receptor LXR-beta (Homo sapiens) (UniProt P55055). Put plainly: ATG_LXRb_TRANS: Attagene TRANS-FACTORIAL HepG2 Assay for human Liver X Receptor beta (LXRb) (AID 2282981; active = hit-call score of the fitted dose curve at least 0.9, where 1 is the maximum). To be noted: HepG2 Attagene TRANS GAL4-LXRb reporter, mRNA. A digest of the protocol:
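Liver-derived HepG2 cells transfected with Gal4-responsive reporters were dosed for 24 h. Activation was scored as rise in reporter mRNA, by RT-PCR and capillary electrophoresis, above DMSO baseline.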

A short description of assay [3]: ATG_M_06_TRANS: Attagene TRANS-FACTORIAL HepG2 Assay for M06 Transcription Factor (Internal Marker) (AID 2282983; active = hit-call score of the fitted dose curve at least 0.9, where 1 is the maximum;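 note: reporter transcript level by RT-PCR then capillary electrophoresis fluorescence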). Conditions: HepG2 Attagene TRANS M06 internal marker reporter. A digest of the protocol: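 In this multiplexed HepG2 system, compounds are incubated 24 h with cells carrying GAL4-UAS reporter units. Reporter RNA is amplified and resolved by capillary electrophoresis, and induction is scored against DMSO.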

Assay [4] can be described thus: ATG_M_32_TRANS: Attagene TRANS-FACTORIAL HepG2 Assay for M32 Transcription Factor (Internal Marker) (AID 2282984; active = hit-call score of the fitted dose curve at least 0.9, where 1 is the maximum;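 note: transcript level of a background control reporter unit measured by RT-PCR and capillary electrophoresis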). Conditions: HepG2 Attagene TRANS M32 internal marker reporter. A digest of the protocol: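 Fluorescence-detected mRNA induction, HepG2 liver cells, 24 h after dosing. Multiple GAL4-UAS reporter units introduced by transient transfection; background-control endpoint analysed for gain of signal against DMSO.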

Assay [5] deals with Nuclear respiratory factor 1 (Homo sapiens) (UniProt Q16656). The assay can be described thus: ATG_NRF1_CIS: Attagene CIS-FACTORIAL HepG2 Assay for human Nuclear Respiratory Factor 1 (NRF1) Orphan Gene (AID 2282987). Conditions: HepG2 NRF1 cis-element reporter, Attagene multiplex; actives raise or lower the signal. A digest of the protocol:
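Transcriptional reporter readout, one component of a 52-endpoint multiplexed HepG2 panel. Exposure 24 h; mRNA detected via RT-PCR and fluorescent capillary electrophoresis; fitting in both directions against DMSO.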

For assay [6], the target named is Myc proto-oncogene protein (Homo sapiens) (UniProt P01106). The assay can be described thus: ATG_Myc_CIS: Attagene CIS-FACTORIAL HepG2 Assay for human Myelocytomatosis (Myc) Proto-Oncogene Transcription Factor (AID 2282990). Conditions: HepG2, Attagene cis-reporter transcription factor activity; actives raise or lower the signal. The procedure, abridged: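 DMSO-normalised, bidirectionally fitted reporter mRNA signal. HepG2 cells transfected with cis reporter constructs, treated 24 h; transcripts detected by RT-PCR, 6-FAM primer extension and CE.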
Myc proto-oncogene protein (Homo sapiens), sequence (P01106 whole entry, looked up): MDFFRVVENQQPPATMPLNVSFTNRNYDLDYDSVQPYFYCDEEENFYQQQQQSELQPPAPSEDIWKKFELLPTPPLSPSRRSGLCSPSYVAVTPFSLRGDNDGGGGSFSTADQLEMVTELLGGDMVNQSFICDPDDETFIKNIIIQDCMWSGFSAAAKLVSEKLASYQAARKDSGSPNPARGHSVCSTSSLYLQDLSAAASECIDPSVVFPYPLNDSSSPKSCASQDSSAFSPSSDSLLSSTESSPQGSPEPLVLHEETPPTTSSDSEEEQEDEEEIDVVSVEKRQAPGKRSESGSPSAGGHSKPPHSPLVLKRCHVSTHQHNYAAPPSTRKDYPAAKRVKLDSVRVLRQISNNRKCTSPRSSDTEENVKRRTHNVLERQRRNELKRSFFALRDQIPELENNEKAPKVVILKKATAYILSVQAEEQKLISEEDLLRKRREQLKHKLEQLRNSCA

A short description of assay [7]: ATG_NRF2_ARE_CIS: Attagene CIS-FACTORIAL HepG2 Assay for human Nuclear Factor Erythroid 2 Related Factor 2 (NFR2) response to Antioxidant Response Elements (ARE) (AID 2282992).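 For AC50: reporter mRNA level measured by RT-PCR and capillary electrophoresis fluorescence.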 Conditions: HepG2 Attagene ARE/NRF2 reporter, transcription factor activity; actives raise or lower the signal. A digest of the protocol:
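Fluorescence intensity of reporter-specific cDNA fragments, separated by capillary electrophoresis, reflects mRNA induction in transfected HepG2 cells at 24 h. Activity is fitted bidirectionally, DMSO serving as baseline.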

Assay [8] is described as follows: ATG_Oct_MLP_CIS: Attagene CIS-FACTORIAL HepG2 Assay for human Octamer-Binding Transcription Factor (Oct) (AID 2282993). To be noted: HepG2 Attagene cis-factorial Oct reporter, mRNA; actives raise or lower the signal. The procedure, abridged: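 Using HepG2 cells bearing transfected cis-reporter constructs, mRNA induction was read after 24 h by fluorescent RT-PCR and capillary electrophoresis, with DMSO defining baseline for gain- or loss-of-signal fits.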

In assay [9] the target is Cellular tumor antigen p53 (Homo sapiens) (UniProt P04637). The assay can be described thus: ATG_p53_CIS: Attagene CIS-FACTORIAL HepG2 Assay for human p53 Transcription Factor (AID 2282994). To be noted: HepG2 p53 cis-element reporter, Attagene mRNA; actives raise or lower the signal. A digest of the protocol: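 Transiently transfected HepG2 (multiple cis reporter transcription units); exposure 24 h; reporter RNA via RT-PCR, 6-FAM extension, 2 h HpaI digest at 37 C, CE detection; DMSO baseline.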
Cellular tumor antigen p53 (Homo sapiens), sequence (P04637 whole entry, looked up): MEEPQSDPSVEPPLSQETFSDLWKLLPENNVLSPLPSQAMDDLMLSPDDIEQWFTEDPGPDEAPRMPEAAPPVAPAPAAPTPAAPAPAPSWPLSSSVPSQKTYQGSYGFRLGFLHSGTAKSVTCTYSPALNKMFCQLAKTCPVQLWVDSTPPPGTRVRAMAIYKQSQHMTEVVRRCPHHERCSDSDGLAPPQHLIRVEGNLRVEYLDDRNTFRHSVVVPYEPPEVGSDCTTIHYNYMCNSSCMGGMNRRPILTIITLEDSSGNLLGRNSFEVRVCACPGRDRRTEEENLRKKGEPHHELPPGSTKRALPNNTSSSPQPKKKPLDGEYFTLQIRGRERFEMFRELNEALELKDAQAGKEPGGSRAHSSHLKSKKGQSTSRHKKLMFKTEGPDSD

Assay [10] in a line: BSK_3C_TissueFactor: BioMAP Diversity Plus: 3C Assay for Tissue Factor Biomarker Activity (AID 2282997). To be noted: BioMAP 3C HUVEC, tissue factor biomarker readout; actives raise or lower the signal. The procedure, abridged: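 Readout: Tissue Factor ELISA. Cells: human primary umbilical vein endothelium. Time: 24 h after dosing. Analysis: bidirectional fit, DMSO baseline.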

Assay [11] in a line: BSK_3C_VCAM1: BioMAP Diversity Plus: 3C Assay for Vascular cell adhesion molecule 1 (VCAM1) Biomarker Activity (AID 2282999). Conditions: BioMAP 3C HUVEC, VCAM1 ELISA, cytokine-stimulated; actives raise or lower the signal. A digest of the protocol: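 Vascular primary endothelium (human umbilical vein) was exposed to chemicals and assayed 24 h later. VCAM-1 levels came from ELISA, with DMSO serving as baseline for bidirectional fitting.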

Assay [12] in a line: BSK_4H_Eotaxin3: BioMAP Diversity Plus: 4H Assay for Eotaxin 3 Biomarker Activity (AID 2283000).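 For outcome: CCL26 protein level quantified by ELISA in parallel with SRB cytotoxicity check.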 Conditions: primary human endothelial cells (HUVEC); actives raise or lower the signal. A digest of the protocol: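 HUVEC, 24 h post-dose, ELISA for Eotaxin-3/CCL26. Gain or loss of signal fitted bidirectionally vs DMSO baseline.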
The target of assay [13] is human Peroxisome Proliferator-activated Receptor alpha (PPARa), PPARA (gene 5465) (UniProt Q07869). The assay can be described thus: ATG_PPARa_TRANS: Attagene TRANS-FACTORIAL HepG2 Assay for human Peroxisome Proliferator-activated Receptor alpha (PPARa) (AID 2283001; active = hit-call score of the fitted dose curve at least 0.9, where 1 is the maximum). A digest of the protocol: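 Exposure: 24 h, transiently transfected HepG2 cells. Endpoint: GAL4-UAS reporter mRNA, RT-PCR with capillary electrophoresis fluorescence. Baseline: DMSO; increases fitted.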
human Peroxisome Proliferator-activated Receptor alpha (PPARa), PPARA (gene 5465), sequence (Q07869 whole entry, looked up, the tested form may be a part): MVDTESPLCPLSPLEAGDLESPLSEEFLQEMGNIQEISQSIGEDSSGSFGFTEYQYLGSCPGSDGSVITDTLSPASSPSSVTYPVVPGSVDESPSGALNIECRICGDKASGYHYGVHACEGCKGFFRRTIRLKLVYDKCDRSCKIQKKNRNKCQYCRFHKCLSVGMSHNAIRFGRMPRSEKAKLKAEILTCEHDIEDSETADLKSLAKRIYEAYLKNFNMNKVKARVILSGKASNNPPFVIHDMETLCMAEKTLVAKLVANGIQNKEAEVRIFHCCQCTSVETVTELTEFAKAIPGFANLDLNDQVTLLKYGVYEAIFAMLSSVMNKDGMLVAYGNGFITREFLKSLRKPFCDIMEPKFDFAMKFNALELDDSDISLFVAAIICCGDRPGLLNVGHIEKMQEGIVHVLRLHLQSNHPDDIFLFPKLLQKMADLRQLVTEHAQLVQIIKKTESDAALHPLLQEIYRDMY

For assay [14], the target named is Nuclear receptor subfamily 4 group A member 2 (Homo sapiens) (UniProt P43354). The assay can be described thus: ATG_NURR1_TRANS: Attagene TRANS-FACTORIAL HepG2 Assay for human Nuclear Receptor Related Protein 1 (NURR1) (AID 2282985; active = hit-call score of the fitted dose curve at least 0.9, where 1 is the maximum). Conditions: HepG2 Attagene TRANS reporter, mRNA readout. The procedure, abridged:
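Chimeric NR-Gal4 proteins were expressed in human HepG2 cells bearing GAL4-UAS reporter units, and induced reporter mRNA was quantified 24 h post-dosing by RT-PCR and capillary electrophoresis.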

The target of assay [15] is Transcriptional activator Myb (Homo sapiens) (UniProt P10242). The assay can be described thus: ATG_Myb_CIS: Attagene CIS-FACTORIAL HepG2 Assay for human Myeloblastosis (Myb) Proto-Oncogene Transcription Factor (AID 2282986). To be noted: HepG2 Attagene CIS-FACTORIAL Myb reporter transcription; actives raise or lower the signal. A digest of the protocol: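 Fluorescence signals from capillary electrophoresis of RT-PCR-amplified reporter cDNA give the read-out. Cells: HepG2 transfected with multiple cis-regulated reporter units. Exposure lasts 24 hours; DMSO defines baseline for gain or loss of signal.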
Transcriptional activator Myb (Homo sapiens), sequence (P10242 whole entry, looked up): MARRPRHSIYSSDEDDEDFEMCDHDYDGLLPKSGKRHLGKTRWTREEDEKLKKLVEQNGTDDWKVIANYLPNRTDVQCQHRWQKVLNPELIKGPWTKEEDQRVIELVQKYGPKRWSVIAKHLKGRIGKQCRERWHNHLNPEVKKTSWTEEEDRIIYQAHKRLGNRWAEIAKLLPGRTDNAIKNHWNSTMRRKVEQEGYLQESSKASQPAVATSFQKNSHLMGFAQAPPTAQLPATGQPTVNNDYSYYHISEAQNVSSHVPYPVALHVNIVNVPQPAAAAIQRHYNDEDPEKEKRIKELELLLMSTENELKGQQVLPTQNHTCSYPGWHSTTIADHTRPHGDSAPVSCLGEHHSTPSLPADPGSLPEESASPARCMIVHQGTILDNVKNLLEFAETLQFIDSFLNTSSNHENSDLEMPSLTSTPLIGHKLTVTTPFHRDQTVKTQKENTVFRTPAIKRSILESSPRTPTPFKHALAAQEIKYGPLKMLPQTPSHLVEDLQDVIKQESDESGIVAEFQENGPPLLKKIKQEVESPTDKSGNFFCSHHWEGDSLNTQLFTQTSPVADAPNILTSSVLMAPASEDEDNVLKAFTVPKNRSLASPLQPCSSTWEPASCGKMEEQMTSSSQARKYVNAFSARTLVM

A short description of assay [16]: ATG_NFI_CIS: Attagene CIS-FACTORIAL HepG2 Assay for human Nuclear Factor I (NFI) (AID 2282989). To be noted: HepG2 cis-regulatory reporter, NFI response element transcription; actives raise or lower the signal. The procedure, abridged:
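Transfected HepG2 liver cells, exposed 24 h, supplied total RNA for oligo(dT) reverse transcription and reporter-specific PCR. Labelled, HpaI-cut fragments were sized by capillary electrophoresis; DMSO set the baseline for bidirectional fitting.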

The nature of assay [17]: ATG_NF_kB_CIS: Attagene CIS-FACTORIAL HepG2 Assay for human Nuclear Factor Kappa B (NF-kB) (AID 2282991). To be noted: HepG2 Attagene cis-factorial NF-kB reporter mRNA; actives raise or lower the signal. A digest of the protocol: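 HepG2, transient multi-reporter transfection, cis promoter elements (endogenous TFs). 24 h exposure. Total RNA → RT → PCR → 6-FAM label → HpaI → CE. Gain/loss vs DMSO.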

The target in assay [18] is Hepatocyte nuclear factor 4-alpha (Homo sapiens) (UniProt P41235). Put plainly: ATG_HNF4a_TRANS: Attagene TRANS-FACTORIAL HepG2 Assay for human Hepatocyte Nuclear Factor 4 alpha (HNF4a) (AID 2282982; active = hit-call score of the fitted dose curve at least 0.9, where 1 is the maximum). Conditions: HepG2 HNF4a transactivation reporter, mRNA readout. A digest of the protocol: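 Using HepG2 liver cells transfected with GAL4-UAS reporter units, chemical-induced mRNA increases were assessed after 24 hours. Fluorescent RT-PCR fragments were separated by capillary electrophoresis and compared with DMSO negative controls.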
Hepatocyte nuclear factor 4-alpha (Homo sapiens), sequence (P41235 whole entry, looked up, the tested form may be a part): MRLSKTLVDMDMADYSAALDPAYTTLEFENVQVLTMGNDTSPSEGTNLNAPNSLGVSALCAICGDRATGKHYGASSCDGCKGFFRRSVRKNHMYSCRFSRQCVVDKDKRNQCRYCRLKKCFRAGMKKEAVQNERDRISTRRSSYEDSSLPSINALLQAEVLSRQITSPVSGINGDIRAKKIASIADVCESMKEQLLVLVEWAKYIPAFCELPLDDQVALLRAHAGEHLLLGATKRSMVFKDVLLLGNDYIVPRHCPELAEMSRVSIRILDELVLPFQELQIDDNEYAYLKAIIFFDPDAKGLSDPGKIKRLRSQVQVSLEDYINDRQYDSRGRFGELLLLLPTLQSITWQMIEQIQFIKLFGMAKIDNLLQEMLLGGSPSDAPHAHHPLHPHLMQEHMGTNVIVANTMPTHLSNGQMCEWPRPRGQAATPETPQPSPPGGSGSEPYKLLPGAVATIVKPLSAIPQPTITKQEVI

Assay [19] in a line: BSK_3C_uPAR: BioMAP Diversity Plus: 3C Assay for Urokinase-type plasminogen activator receptor (uPAR) Biomarker Activity (AID 2282998). Conditions: BioMAP 3C HUVEC, uPAR biomarker ELISA; actives raise or lower the signal. A digest of the protocol:
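In this endothelial cell-based assay, human umbilical vein primary cells were treated with chemicals and harvested at 24 h. uPAR was quantified using ELISA, with gains or losses fitted relative to DMSO controls.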
(In an ELISA, binding on a coated surface is turned into a signal by an enzyme label.)

“And” between values parts separate entries of the source, which are not always exact repeats. Equal entries are not always repeated. Records with an inconclusive call do not appear. Some structures have more than one record in an assay (separate samples or runs), and their calls can disagree. The source made the active and inactive calls. Rule for the calls, unless noted: active = hit-call score of the fitted dose curve at least 0.9, where 1 is the maximum; inactive = score below 0.9.

Oxysterols receptor LXR-beta (Homo sapiens), sequence (P55055 whole entry, looked up, the tested form may be a part): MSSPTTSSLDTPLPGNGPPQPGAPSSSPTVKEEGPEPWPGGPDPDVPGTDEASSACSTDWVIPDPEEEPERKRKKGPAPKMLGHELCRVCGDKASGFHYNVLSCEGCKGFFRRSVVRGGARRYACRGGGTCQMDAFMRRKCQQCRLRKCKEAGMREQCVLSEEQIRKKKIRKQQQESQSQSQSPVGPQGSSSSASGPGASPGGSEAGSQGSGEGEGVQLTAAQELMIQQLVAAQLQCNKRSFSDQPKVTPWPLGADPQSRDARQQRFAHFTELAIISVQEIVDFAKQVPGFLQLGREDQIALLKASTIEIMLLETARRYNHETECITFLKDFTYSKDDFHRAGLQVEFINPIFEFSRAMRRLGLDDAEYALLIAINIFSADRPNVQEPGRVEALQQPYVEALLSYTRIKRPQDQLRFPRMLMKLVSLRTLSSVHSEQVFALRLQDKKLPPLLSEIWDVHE
Nuclear respiratory factor 1 (Homo sapiens), sequence (Q16656 whole entry, looked up): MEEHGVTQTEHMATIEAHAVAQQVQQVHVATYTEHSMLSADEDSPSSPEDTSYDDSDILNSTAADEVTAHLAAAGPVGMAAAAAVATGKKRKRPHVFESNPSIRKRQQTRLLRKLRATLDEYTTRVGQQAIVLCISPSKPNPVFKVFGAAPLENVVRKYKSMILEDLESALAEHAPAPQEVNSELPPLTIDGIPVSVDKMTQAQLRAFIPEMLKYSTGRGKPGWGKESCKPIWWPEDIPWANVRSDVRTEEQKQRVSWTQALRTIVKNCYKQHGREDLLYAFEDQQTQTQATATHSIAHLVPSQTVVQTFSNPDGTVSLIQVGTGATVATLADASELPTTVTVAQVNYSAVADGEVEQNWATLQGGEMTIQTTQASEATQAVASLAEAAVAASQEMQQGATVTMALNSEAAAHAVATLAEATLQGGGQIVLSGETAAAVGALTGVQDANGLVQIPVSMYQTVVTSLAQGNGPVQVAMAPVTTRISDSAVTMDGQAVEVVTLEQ
Nuclear receptor subfamily 4 group A member 2 (Homo sapiens), sequence (P43354 whole entry, looked up, the tested form may be a part): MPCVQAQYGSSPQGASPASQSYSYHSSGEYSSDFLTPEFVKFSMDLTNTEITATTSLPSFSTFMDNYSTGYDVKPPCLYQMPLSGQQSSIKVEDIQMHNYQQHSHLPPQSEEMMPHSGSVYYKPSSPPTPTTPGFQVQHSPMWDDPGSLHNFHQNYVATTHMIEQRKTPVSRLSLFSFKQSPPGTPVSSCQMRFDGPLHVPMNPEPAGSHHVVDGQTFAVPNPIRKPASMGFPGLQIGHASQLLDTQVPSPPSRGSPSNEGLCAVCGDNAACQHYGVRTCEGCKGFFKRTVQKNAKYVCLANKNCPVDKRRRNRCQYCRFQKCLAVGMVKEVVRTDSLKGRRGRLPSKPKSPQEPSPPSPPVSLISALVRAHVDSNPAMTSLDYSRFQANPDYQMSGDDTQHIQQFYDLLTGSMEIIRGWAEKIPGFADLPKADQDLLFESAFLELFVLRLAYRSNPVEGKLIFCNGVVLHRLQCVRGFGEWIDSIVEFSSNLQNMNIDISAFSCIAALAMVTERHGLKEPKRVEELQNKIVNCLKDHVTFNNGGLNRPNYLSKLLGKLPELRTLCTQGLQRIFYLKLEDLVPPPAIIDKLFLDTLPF

As a reminder, the AC50 is the concentration giving half of the maximal activity seen. On to `OCCC(F)(F)C(F)(F)C(F)(F)C(F)(F)C(F)(F)C(F)(F)F`, for which the call in assay [1], in assay [2], in assay [3], in [4], in [5] and in assay [6] was inactive. Moreover, the outcome in assay [7], in assay [8], in assay [9], in assay [10], in [11] and in assay [12] was inactive. For the same compound, in [13], the compound was classed as inactive. Further, the concentration at half-maximal activity (AC50) in assay [7] is 50.3 µM (active); in [8], 136 µM (active); in [10], 46.3 µM (active) and 30 µM (active); in [11], 51.7 µM (active); in assay [12], 0.436 µM (active).

Regarding `C=C(C)C(=O)OCCC(F)(F)C(F)(F)C(F)(F)C(F)(F)C(F)(F)C(F)(F)F`, the outcome in [1], in assay [2], in assay [4], in assay [14], in [15] and in [5] was inactive. Also, the outcome in assay [16], in assay [6], in assay [17], in assay [7], in [8] and in [9] was inactive. The outcome in assay [10], in [11], in assay [12] and in [13] was inactive. For the same compound, the half-maximal activity concentration (AC50) in assay [12] was 20 µM (active).

For `Cc1cc(CCN2CCN(c3nsc4ccccc34)CC2)cc2c1NC(=O)CC2(C)C`, the compound was classed as inactive in assay [1], in assay [2], in assay [18], in assay [3], in assay [15] and in assay [5]. Besides, the compound was called inactive in assay [6], in [17] and in assay [9]. The AC50 in assay [7] is 4.32 µM (active); in assay [8], 8.81 µM (active); in [10], 26.9 µM (active); in assay [19], 26.6 µM (active); in assay [11], 33.2 µM (active); in assay [12], 33.6 µM (active).
